Results from PubChem BioAssay (NCATS).
Results filed as inconclusive are left out. Activity calls are given as the source filed them. The call rests on the fitted dose curve; in most records, active means well fitted cell-killing curve with a large enough effect; inconclusive means small, poorly fitted or top-dose-only effect, or effect the other way; inactive means no such curve, though single readings can be large or run the other way.

test: Cell Viability - LYMP2-004 (AID 966); settings: LYMP2-004 lymphoblastoid cell viability, qHTS; series mostly up to 92.2 µM; activity change, negative = cytotoxicity: at the top concentration;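 further: plate controls were DMSO only for no effect and tetraoctylammonium bromide control for full effect; nearly all actives have a fitted effect of over 65% in size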
Description: NIH Chemical Genomics Center [NCGC]
NIH Molecular Libraries Screening Centers Network [MLSCN]
National Institutes of Environmental Health Sciences [NIEHS]
National Toxicology Program [NTP]
We have developed a 1536-well cell-based assay for quantitative high throughput screening (qHTS) against a number of cell lines to determine in vitro cytotoxicity of small molecules. This particular assay uses a human lymphoblastoid cell line (LYMP2-004) purchased from Coriell Institute for Medical Research.
NCGC Assay Protocol Summary:
The CellTiter-Glo luminescent cell viability assay (Promega) is a homogeneous method to measure the number of viable cells in culture. The end point readout of this assay is based on quantitation of intracellular ATP, an indicator of metabolic activity, using the luciferase reaction. Luciferase catalyzes the oxidation of beetle Luciferin to oxyluciferin and light in the presence of ATP. The luminescent signal is proportional to amount of ATP present.
Using the CellTiter-Glo luminescent cell viability assay, the amount of cellular ATP was measured in the lymphoblastoid cell line with complete culture medium following compound treatment for 24 hours. The assay was performed in opaque white Kalypsys 1536-well plates. In the screen, tetraoctylammonium bromide was used as positive control. Library compounds were measured for their ability to cause acute toxicity in the cell line, as reflected by a decrease in intracellular ATP levels, in a concentration-dependent manner. […] AC50 values were determined from concentration-response data modeled with the standard Hill equation.
qHTS protocol for CellTiter Glo lymphoblastoid cellular assay
[Step] [Parameter] [Value] [Description]
1. Reagent; 5 uL; 2500 lymphoblastoid cells/well
2. Time; 5 hr; 37 C incubation
4. Controls; 23 nL; Tetraoctylammonium bromide 6.4pM to 92 uM
5. Time; 24 hr; 37 C incubation
6. Reagent; 5 uL; CellTiter Glo reagent
7. Time; 30 min; Room Temperature
8. Detection; Luminescence; Viewlux plate reader
Keywords: cell viability, cytotoxicity, lymphoblastoid cell line, luminescence, NTPHTS, NTPHTS_NCGC, NIEHS, DSSTox, MLSMR, MLSCN, NIH Roadmap, qHTS, NCGC

| Compound | activity change, negative = cytotoxicity |
| --- | --- |
| Fc1ccccc1 | 20.1% (inactive) |
| Cc1ccccc1C=O | 17.3% (inactive) |
| Nc1nc(CC(=O)O)cs1 | 13.1% (inactive) |
| O=C(O[C@@H](C(=O)O)[C@@H](OC(=O)c1ccccc1)C(=O)O)c1ccccc1 | 3.35% (inactive) |
| CN(C)CCCNCCCN | -19.3% (inactive) |
| Cc1nc2ccc(Cl)cc2[nH]1 | 2.14% (inactive) |
| c1ccc(Nc2ccccc2)cc1 | 17.4% (inactive) |
| CNC(=O)c1ccccc1 | 14.8% (inactive) |
| CC(C)C=O | 3.71% (inactive) |
| C=CCn1c(=O)n(CC=C)c(=O)n(CC=C)c1=O | 22.9% (inactive) |
| CC(C)(C)c1ccc(OCC2CO2)cc1 (stereo not given) | -26.2% (inactive) |
| CNc1ccccc1 | 22.5% (inactive) |
| Cc1ccc(C(C)(C)C)cc1 | 2.68% (inactive) |
| COc1cccc2sc(N)nc12 | 26.8% (inactive) |
| NC(N)=S | 4.21% (inactive) |
| CCCCCCO | 12.3% (inactive) |
| OC1CCCC1 | 20.6% (inactive) |
| CC(=O)c1ccccc1[N+](=O)[O-] | 12% (inactive) |
| CC(O)COC(C)(C)C (stereo not given) | -3.41% (inactive) |
| CC(C)=CCC/C(C)=C/C=O | 4.56% (inactive) |

| Compound | activity change, negative = cytotoxicity |
| --- | --- |
| O=C(O)c1cc(Cl)cc(Cl)c1 | -2.07% (inactive) |
| CSc1ccc(C=O)cc1 | 11.7% (inactive) |
| O=C(O)c1ccccc1[N+](=O)[O-] | 2.64% (inactive) |
| COCCOC(=O)c1ccccc1C(=O)OCCOC | 3.57% (inactive) |
| O=[N+]([O-])c1c(Cl)cc(Cl)cc1Cl | 22.9% (inactive) |
| CC(=C/C=C/C(C)=C/C=C/C=C(C)/C=C/C=C(C)/C=C/C(=O)O)/C=C/C(=O)O | 13.4% (inactive) |
| C1COC1 | 10.7% (inactive) |
| Nc1nc2ccccc2[nH]1 | -8.65% (inactive) |
| CC=C(Cl)Cl | 4.73% (inactive) |
| CCOc1ccc(NC(C)=O)cc1N | -28% (inactive) |
| C1CCOC1 | 4.07% (inactive) |
| O=[N+]([O-])c1ccccc1CCO | 7.41% (inactive) |
| CCCOCC(C)OCC(C)O (stereo not given) | -5.3% (inactive) |
| Oc1c(Cl)ccc(Cl)c1Cl | 21.3% (inactive) |
| ON=C1CCCCC1 | -4.67% (inactive) |
| CC(=O)OC(C)=O | 45.9% (inactive) |
| NC=O | 4.86% (inactive) |
| Cc1cccc2cccnc12 | 12.3% (inactive) |
| Cc1ccc(C(=O)O)cc1 | 26.2% (inactive) |
| CCOC(C)(C)C | 1.96% (inactive) |
